Compounds with a hit are over-represented: about 2.9% of the library has one in this group of screens.
FadD28 FP inh: inhibitors of Mycobacterium tuberculosis FadD28 bisubstrate binding | FadD28 bisubstrate probe binding, fluorescence polarization | inhibition, % at 12.5 µM | hit rate 0.22% among 360,000; in the data active means inhibition above about 8.5%, passing the limit was not always enough
GDH-TPI inh: counter-screen for M. tuberculosis FBA inhibitors: GDH-TPI coupled enzymes; GDH-TPI coupled enzyme counterscreen, NADH absorbance; inhibition, % at 4.8 µM; hit rate 1.2% among 360,000; AID 588335; in the data active means inhibition above about 30%
Mtb hypoxia rep: Mtb hypoxia fluorescent reporter inhibition | M. tuberculosis hypoxia-regulated fluorescent reporter, fluorescence | fluorescence inhibition, % (concentration not given with the values) | hit rate 0.1% among 300,000; in the data active means fluorescence inhibition mostly above about 23%, no sharp cut-off; inactive means mostly below about 17%
Mtb FBA inh: inhibits M. tuberculosis FBA enzyme; P9WQA3; purified M. tuberculosis FBA, fluorescence read-out; inhibition, % at 1 µM; hit rate 2.3% among 360,000; AID 588726; in the data active means inhibition above about 27%
Target sequence (P9WQA3 whole entry, looked up): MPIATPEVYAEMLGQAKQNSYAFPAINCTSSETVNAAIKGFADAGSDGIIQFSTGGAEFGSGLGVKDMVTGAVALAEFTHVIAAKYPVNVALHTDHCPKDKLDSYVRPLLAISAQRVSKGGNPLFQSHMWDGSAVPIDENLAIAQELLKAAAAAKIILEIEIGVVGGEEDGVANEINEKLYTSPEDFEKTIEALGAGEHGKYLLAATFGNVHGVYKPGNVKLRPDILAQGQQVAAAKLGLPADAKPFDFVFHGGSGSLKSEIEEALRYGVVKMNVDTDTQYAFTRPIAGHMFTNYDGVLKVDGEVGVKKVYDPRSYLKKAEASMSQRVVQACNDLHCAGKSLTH
Mtb BioA inh: blocks M. tuberculosis BioA enzyme activity. inhibition, % at 9.99 µM. AID 602481. hit rate 0.096% among 360,000. purified M. tuberculosis BioA enzyme, plate reader; in the data active means inhibition above about 40%
Of the large screens only hits and unclear results are named; the others gave an inactive call.

CSc1ccc(/C=N/NC(=O)c2ccc3nc[nH]c3c2)cc1	GDH-TPI inh 48 (no result: Mtb hypoxia rep)
COc1ccccc1-c1cccc2nccn12	Mtb FBA inh 128.1 (no result: Mtb hypoxia rep)
COc1ccc(-c2n[nH]c3c2C(c2ccc(OC)c(OC)c2)N(c2ccccc2)C3=O)cc1 (stereo not given)	Mtb BioA inh 65
C[C@@H]1CCCCO[C@H](CN(C)C(=O)C2CCCCC2)[C@H](C)CN([C@H](C)CO)C(=O)c2cc(NS(=O)(=O)c3ccc(Cl)cc3)ccc2O1	none (no result: FadD28 FP inh, GDH-TPI inh, Mtb hypoxia rep, Mtb FBA inh)
CN(C(=O)COC(=O)c1ccc(Cl)cc1N)C1CCS(=O)(=O)C1 (stereo not given)	Mtb FBA inh 67 (no result: Mtb hypoxia rep)
C[C@H](CO)N1C[C@H](C)[C@H](CN(C)C(=O)Nc2ccc(C(F)(F)F)cc2)Oc2c(NC(=O)c3cnccn3)cccc2C1=O	none (no result: FadD28 FP inh, GDH-TPI inh, Mtb hypoxia rep, Mtb FBA inh)
O=C(NCC[C@@H]1CC[C@H](NC(=O)c2ccccc2F)[C@@H](CO)O1)c1ccc2c(c1)OCO2	none (no result: FadD28 FP inh, GDH-TPI inh, Mtb hypoxia rep, Mtb FBA inh)
COc1cc2cc(Oc3ccc4ccc(=O)oc4c3)c(=O)oc2cc1OC1OC(COC(=O)CC(C)(O)CC(=O)O)C(O)C(O)C1O (stereo not given)	GDH-TPI inh 32.4 (no result: Mtb hypoxia rep)
O=C(CNS(=O)(=O)c1cccs1)N1CCN(c2ccccc2F)CC1	none
N#Cc1c(C(F)(F)F)cc(-c2ccc(Cl)cc2)[nH]c1=O	Mtb FBA inh 177
COc1cccc(/C=N/NC(=O)c2[nH]c(C)c(C(=O)N/N=C/c3cccc(OC)c3O)c2C)c1O	GDH-TPI inh 43.4 (no result: Mtb hypoxia rep, Mtb BioA inh)
CN(Cc1ccco1)S(=O)(=O)c1nnc(NC(=O)c2ccc(F)cc2)s1	GDH-TPI inh 38
COc1ccc(S(=O)(=O)N[C@@H]2CC[C@@H](CC(=O)N3CCC(Cc4ccccc4)CC3)O[C@H]2CO)cc1	none (no result: FadD28 FP inh, GDH-TPI inh, Mtb hypoxia rep, Mtb FBA inh)
CC(=O)N(C)c1ccc(N=Nc2ccc3ncccc3c2)cc1	GDH-TPI inh 56.4
CCCC(=O)Nc1cccc(-c2cn3cccnc3n2)c1	Mtb FBA inh 189 (no result: Mtb BioA inh)
COc1cccc(/C=N/NC(=O)c2ccc(=O)[nH]n2)c1O	GDH-TPI inh 31.2 (no result: Mtb hypoxia rep)
COc1cc(C=NNC(=O)c2cccnc2)ccc1OCC(=O)Nc1c(C)cc(C)cc1C	none (no result: FadD28 FP inh, GDH-TPI inh, Mtb FBA inh, Mtb BioA inh)
CCN(CC)c1ccc(/C=N/n2c(-c3ccccc3Br)n[nH]c2=S)cc1	GDH-TPI inh 38 (no result: Mtb hypoxia rep)
Oc1ccc(N=Cc2ccc(O)c(O)c2)cc1	FadD28 FP inh inconclusive (no result: Mtb BioA inh)
Cc1cc(C(=O)Nc2nnc(-c3ccccc3)s2)no1	GDH-TPI inh 32.3
COc1ccc(C(=O)NCC(=O)NN=Cc2c(C)[nH]c3ccccc23)cc1OC	none (no result: FadD28 FP inh, GDH-TPI inh, Mtb FBA inh, Mtb BioA inh)
CC(=O)c1ccc(N2CCN(C(=O)c3ccc(Cl)c(NC4=NC5CS(=O)(=O)CC5S4)c3)CC2)cc1 (stereo not given)	GDH-TPI inh 42.1
CCCCCCCCCCCCCCCC[n+]1ccccc1	FadD28 FP inh 31.8
C[C@@H]1CN([C@H](C)CO)S(=O)(=O)c2ccc(C#Cc3ccc(F)cc3)cc2O[C@@H]1CN(C)S(C)(=O)=O	none (no result: FadD28 FP inh, GDH-TPI inh, Mtb hypoxia rep, Mtb FBA inh)
CCN(CC)c1ccc(/C=N/NC(=O)c2cc3ccccc3[nH]2)cc1	GDH-TPI inh 32 (no result: Mtb hypoxia rep)
COc1ccc2c3c([nH]c2c1)C(C)=NCC3	none
NC(=O)COc1ccc(/C=C2\C(=O)ON=C2c2ccccc2)cc1	none
Cc1cccc(N/C=C/C(=C(C#N)C#N)N(C)C)c1	FadD28 FP inh 11.0 (no result: Mtb BioA inh)
Cc1ccc(NC(=O)C2CCCN(S(=O)(=O)c3c(C)noc3/C=C/N(C)C)C2)cc1F (stereo not given)	GDH-TPI inh 40.1 (no result: Mtb BioA inh)
CCOc1cc2c(cc1/C=C/C(=O)O)OC(C)C2 (stereo not given)	Mtb FBA inh 147.5 (no result: Mtb BioA inh)
O=C(N/N=C/c1ccc(O)cc1)c1ccncc1	none (no result: Mtb hypoxia rep)
N=C1/C(=C/c2ccco2)C(=O)N=C2SC(CC(=O)N3CCCC3)=NN12	GDH-TPI inh 30.8
COc1ccc(/C=C2/C(=N)N3N=C(CC(=O)N4CCCC4)SC3=NC2=O)cc1	none
COc1cccc(Oc2ccc(OC)cc2C(=O)O)c1	none
O=C(c1ccc(Cl)cc1)N1CCC2(CC1)OCCO2	none
O=C(Cc1cccnc1)N1CCCCN2[C@@H](CO)[C@H](c3ccc(C#CC4CC4)cc3)[C@@H]2C1	none (no result: FadD28 FP inh, GDH-TPI inh, Mtb hypoxia rep, Mtb FBA inh)
C[C@H](CO)N1C[C@H](C)[C@H](CN(C)Cc2ccc(C(=O)O)cc2)Oc2ccc(NS(C)(=O)=O)cc2C1=O	none (no result: FadD28 FP inh, GDH-TPI inh, Mtb hypoxia rep, Mtb FBA inh)
Cc1cc(C(=O)Nc2nnc(C3CCCCC3)s2)no1	none
CCOC(=O)c1c(C)[nH]c(C(=O)NN=Cc2ccccc2O)c1C	none (no result: FadD28 FP inh, GDH-TPI inh, Mtb FBA inh, Mtb BioA inh)
Cc1cc(/C=C2\C(=N)N3N=C(CC(=O)N4CCOCC4)SC3=NC2=O)c(C)n1-c1ccccc1	GDH-TPI inh 33.6
CCCNC(=O)N1C[C@H](C)[C@@H](OC)CN(C)C(=O)c2ccc(NC(=O)CCC)cc2OC[C@H]1C	none (no result: FadD28 FP inh, GDH-TPI inh, Mtb hypoxia rep, Mtb FBA inh)
Cc1cc(C)n(CCC(=O)N/N=C/c2ccc(O)cc2O)n1	GDH-TPI inh 31 (no result: Mtb hypoxia rep)
